Screening data as filed in PubChem.
Cruzain inh noDet – qHTS Assay for Promiscuous and Specific Inhibitors of Cruzain (without detergent); Potency, µM, hits mostly inhibitors; purified cruzain, Z-FR-AMC fluorescence, no detergent; actives 2.3% (n = 200,000); Cruzipain (Trypanosoma cruzi), P25779; AID 1476, 2009; note: nearly all actives have a fitted effect of over 40% in size
Target sequence (P25779 123-467 limits assumed): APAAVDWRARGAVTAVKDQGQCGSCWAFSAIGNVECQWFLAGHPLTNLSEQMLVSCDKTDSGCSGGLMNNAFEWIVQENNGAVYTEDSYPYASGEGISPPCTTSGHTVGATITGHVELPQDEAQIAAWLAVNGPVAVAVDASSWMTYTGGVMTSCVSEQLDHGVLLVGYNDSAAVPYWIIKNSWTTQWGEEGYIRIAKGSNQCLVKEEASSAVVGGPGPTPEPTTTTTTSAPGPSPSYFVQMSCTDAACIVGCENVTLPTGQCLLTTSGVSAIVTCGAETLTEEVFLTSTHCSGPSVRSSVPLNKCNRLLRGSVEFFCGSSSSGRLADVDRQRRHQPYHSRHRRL
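Detergent-free condition (0.00005% Triton X-100) in acetate buffer pH 5.5 with DTT. 1.5 nM enzyme and compound were pre-mixed 15 min, then 2 uM Z-FR-AMC substrate added; reaction progress from fluorescence change between first and third reads (60 s).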
Cruzain Triton – qHTS Assay for Promiscuous and Specific Inhibitors of Cruzain (with detergent). actives 0.43% (n = 200,000). AID 1478, 2009. Potency, µM, most hits filed as inhibitors. purified cruzain, Z-FR-AMC fluorescence, 0.01% Triton; note: nearly all actives have a fitted effect of over 40% in size
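Read-out: AMC fluorescence (360 nm excitation, 450 nm emission), four reads over 2 min, first-to-third difference used. Conditions: cruzain 1.5 nM, Z-FR-AMC 2 uM, pH 5.5 acetate, 5 mM DTT, 0.01% Triton X-100.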
A number is an active result. Shown are actives, neighbours in structure and some others; about 2.5% of the full set was active somewhere. Calls come from the whole dose curve; as a rule, active = well fitted curve in the direction sought with a large enough effect; inconclusive = small, poorly fitted or top-dose-only effect, or another doubt; inactive = no such curve, though single readings can be large; an effect the other way counts as inactive or inconclusive.

What do the screens show for `CC(/C=N/NC(=O)c1ccc(CN2c3cccc4cccc(c34)S2(=O)=O)cc1)c1ccccc1` (stereo unspecified)?
Cruzain inh noDet: 10µM; Cruzain Triton: inactive

How did Cc1cc(C)nc(N/N=C/c2ccccc2)n1 do in these assays?
Cruzain inh noDet: inactive; Cruzain Triton: inactive

What do the screens show for `COc1ccc(NC(=O)C2CCN(S(=O)(=O)c3c(C)noc3/C=C/c3cccs3)CC2)cc1`?
Cruzain inh noDet: inactive; Cruzain Triton: inactive

How did CCN(C(=O)c1cc2c(Cl)nc3ccc(C)cc3c2s1)c1cc(OC)ccc1OC do in these assays?
Cruzain inh noDet: inactive; Cruzain Triton: inactive

What do the screens show for `CCN(CC)c1ccc(/C=N/NS(=O)(=O)c2ccc(C)c([N+](=O)[O-])c2)cc1`?
Cruzain inh noDet: inactive; Cruzain Triton: inactive

What do the screens show for `C[C@@]1(C(NC(=O)Cc2ccccc2)c2ccc(-c3ccccc3)cc2)C[C@H]1C1CCCCC1` (stereo partly specified)?
Cruzain inh noDet: inactive; Cruzain Triton: inactive

What do the screens show for `COc1ccc(CCNc2nc(-c3sc(N)nc3C)cs2)cc1OC`?
Cruzain inh noDet: 10µM; Cruzain Triton: 14.1µM

How did COc1ccc(C(=O)Nc2ccccc2)cc1[N+](=O)[O-] do in these assays?
Cruzain inh noDet: inactive; Cruzain Triton: inactive

How did COCc1cc(Sc2ccc(Cl)cc2)nc(-c2ccccc2)n1 do in these assays?
Cruzain inh noDet: inactive; Cruzain Triton: inactive

What do the screens show for `CNC(=S)N/N=C/c1cn(CCOc2ccccc2OC)c2ccccc12`?
Cruzain inh noDet: 32µM; Cruzain Triton: inactive

What do the screens show for `Cc1ccc(S(=O)(=O)c2cc3c(=O)n4ccccc4nc3n(Cc3ccco3)c2=N)cc1C`?
Cruzain inh noDet: inactive; Cruzain Triton: inactive

How did COc1ccc(CC(N)C(=O)NC2C(CO)OC(n3cnc4c(N(C)C)ncnc43)C2O)cc1 (stereo unspecified) do in these assays?
Cruzain inh noDet: inactive; Cruzain Triton: inactive

How did O=C(CSc1nc2ccccc2c(=O)n1-c1ccc(Cl)cc1)N/N=C/C=C/c1ccccc1[N+](=O)[O-] do in these assays?
Cruzain inh noDet: 10µM; Cruzain Triton: inactive

What do the screens show for `O=C(CNc1ccc2c(c1)OCO2)N/N=C\c1cn(Cc2ccccc2)c2ccccc12`?
Cruzain inh noDet: 13µM; Cruzain Triton: inactive

What do the screens show for `Cc1ccc(NC(=O)c2ccc(OC(=O)C(C)Oc3ccc(Cl)cc3C)cc2)cc1` (stereo unspecified)?
Cruzain inh noDet: 7.94µM; Cruzain Triton: inactive

What do the screens show for `CCOc1cccc(CC(=O)N2CCc3c([nH]c4ccccc34)C2c2ccc(Cl)cc2)c1OCC` (stereo unspecified)?
Cruzain inh noDet: 20µM; Cruzain Triton: inactive

Results for Cc1ccc(-c2nnn3c2nc(NCC(C)c2ccccc2)c2ccccc23)cc1 (stereo unspecified) ?
Cruzain inh noDet: 5µM; Cruzain Triton: inactive

How did CCOC(=O)c1c(-c2ccccc2Cl)csc1NC(=O)c1cc(S(=O)(=O)N2CCOCC2)ccc1C do in these assays?
Cruzain inh noDet: 25µM; Cruzain Triton: inactive

Results for Cn1nnnc1Sc1ncnc2scc(-c3ccccc3)c12 ?
Cruzain inh noDet: 15.8µM; Cruzain Triton: inactive

Results for C/C1=C2N=C(/C=C3N=C(/C(C)=C4\[N-]C(C)(C5N=C1C(C)(CCC(=O)NCC(C)OP(=O)([O-])O[C@H]1C(O)C(n6cnc7cc(C)c(C)cc76)O[C@@H]1CO)C5CC(N)=O)C(C)(CC(N)=O)C4CCC(N)=O)C(C)(CC(N)=O)C\3CCC(N)=O)C(C)(C)C/2CCC(N)=O.[CH2-]C1OC(n2cnc3c(N)ncnc32)C(O)C1O.[Co] (stereo partly specified) ?
Cruzain inh noDet: 12.6µM; Cruzain Triton: 10µM

What do the screens show for `COC(=O)N[C@@H](CCc1ccccc1)[C@]1(C(=O)OC)CCCC1=O`?
Cruzain inh noDet: inactive; Cruzain Triton: inactive

What do the screens show for `COc1ccccc1/C=C/C1=NC(=C\C=C/c2ccccc2)/C(=O)O1`?
Cruzain inh noDet: 25µM; Cruzain Triton: inactive

What do the screens show for `O=C(Cn1c(=O)n(-c2ccc(Cl)cc2)c(=O)c2sc3ccccc3c21)NC1CCCC1`?
Cruzain inh noDet: inactive; Cruzain Triton: inactive

What do the screens show for `Cc1c(C(=O)NC(=S)Nc2ccc(NC(=O)c3cccs3)cc2)oc2ccccc12`?
Cruzain inh noDet: 13µM; Cruzain Triton: inactive

Results for Cc1ccc(C(=O)OCC(=O)Nc2sc3c(c2C#N)CCC3)cc1 ?
Cruzain inh noDet: 20µM; Cruzain Triton: inactive

Results for CC1=NN(c2ccccc2)C(=O)/C1=C\c1cc(C)n(-c2ccccc2)c1C ?
Cruzain inh noDet: inconclusive; Cruzain Triton: inactive

Results for Cc1cccc(C(=O)N2c3ccccc3C(=O)OC2c2ccc3c(c2)OCO3)c1 (stereo unspecified) ?
Cruzain inh noDet: inconclusive; Cruzain Triton: inactive

How did O=c1[nH]c2ccccc2nc1C(Cl)c1ccccc1 (stereo unspecified) do in these assays?
Cruzain inh noDet: inactive; Cruzain Triton: inactive

How did O=C(N1CCOCC1)C12CCC3CC(CC(C3)C1)C2 do in these assays?
Cruzain inh noDet: inactive; Cruzain Triton: inactive

Results for CCc1ccccc1N(c1nc(-c2ccc(OC)c(OC)c2)no1)c1nc(-c2ccc(OC)c(OC)c2)no1 ?
Cruzain inh noDet: inactive; Cruzain Triton: inactive

How did CCc1ccc(NCc2cc3cc4c(cc3n(CC(=O)Nc3ccc(C)cc3)c2=O)OCO4)cc1 do in these assays?
Cruzain inh noDet: inactive; Cruzain Triton: inactive

Results for CCOC(=O)CC(=O)CSc1nnc2c(n1)[nH]c1ccccc12 ?
Cruzain inh noDet: inconclusive; Cruzain Triton: inactive

Results for CCCn1c(=N)c(C(=O)NCc2cccnc2)cc2c(=O)n3cccc(C)c3nc21 ?
Cruzain inh noDet: inactive; Cruzain Triton: inactive

Results for CS(=O)(=O)c1ccc2nc(NC(=O)Nc3cccc(Cl)c3)sc2c1 ?
Cruzain inh noDet: inconclusive; Cruzain Triton: inactive

What do the screens show for `COc1ccccc1/C=C/C(=O)c1ccc(Cl)cc1`?
Cruzain inh noDet: inactive; Cruzain Triton: inactive

What do the screens show for `CN(C)c1nc(N)c(C(=O)Nc2cccnc2)nc1Cl`?
Cruzain inh noDet: inactive; Cruzain Triton: inactive

What do the screens show for `CCCn1c(=N)c(C(=O)NCC2CCCO2)cc2c(=O)n3cccc(C)c3nc21` (stereo unspecified)?
Cruzain inh noDet: inconclusive; Cruzain Triton: 32µM

How did COc1cc(-c2noc(-c3ccc(NCCc4ccccc4)c([N+](=O)[O-])c3)n2)cc(OC)c1OC do in these assays?
Cruzain inh noDet: inactive; Cruzain Triton: inactive

Results for CSc1nc2sc3c(c2c(=O)n1-c1ccc(F)c(Cl)c1)CCN(C(C)=O)C3 ?
Cruzain inh noDet: inactive; Cruzain Triton: inactive

Results for CCOc1cccc2cc(C(=O)N3CCc4ccccc43)c(=O)oc12 ?
Cruzain inh noDet: 15.8µM; Cruzain Triton: inactive

What do the screens show for `CCC(=O)N1CCc2cc(S(=O)(=O)CCC(=O)Nc3ccc(Cl)c(C(F)(F)F)c3)ccc21`?
Cruzain inh noDet: inactive; Cruzain Triton: inactive

What do the screens show for `CCC1=C2CC[C@H]3C(=O)N(CC(=O)OC)C(=O)[C@H]3[C@H]2[C@@]2(C)C(=NCCc3c[nH]c4ccccc34)OC(=O)N2C1=O`?
Cruzain inh noDet: inactive; Cruzain Triton: inactive

What do the screens show for `COc1ccccc1-c1nnc2n(CCc3ccccc3)c(=O)c3ccccc3n12`?
Cruzain inh noDet: inactive; Cruzain Triton: inactive

Results for O=C(Oc1ccc(N(Cc2cccs2)C2=NS(=O)(=O)c3ccccc32)cc1)c1ccc(Cl)cc1 ?
Cruzain inh noDet: 32µM; Cruzain Triton: inactive

Results for CCNc1oc(-c2cccc3ccccc23)nc1C#N ?
Cruzain inh noDet: inactive; Cruzain Triton: inactive

How did O=C(O)CC1c2ccccc2CCN1C(=O)Nc1cc(Cl)ccc1Cl (stereo unspecified) do in these assays?
Cruzain inh noDet: inactive; Cruzain Triton: inactive

How did COc1ccc(NC(=O)Cn2c(=O)n(Cc3nc(-c4ccccc4)no3)c(=O)c3cc4c(cc32)OCO4)c(OC)c1 do in these assays?
Cruzain inh noDet: inactive; Cruzain Triton: inactive

How did CCc1ccccc1Nc1nn2c(=O)c3ccc(C(=O)NCc4ccccc4OC)cc3nc2s1 do in these assays?
Cruzain inh noDet: 13µM; Cruzain Triton: inactive

Results for Cc1cc(NC(=O)CCCN2C(=O)/C(=C/c3cccs3)SC2=S)no1 ?
Cruzain inh noDet: inconclusive; Cruzain Triton: inactive
